Outcome and AC50 data for four compounds are collected here from PubChem BioAssay (EPA / NIEHS).

For test [1], the target named is Glucocorticoid receptor (Homo sapiens) (UniProt P04150). The test can be described thus: ATG_GR_TRANS: Attagene TRANS-FACTORIAL HepG2 Assay for human Glucocorticoid Receptor (GR) (AID 2282978; active means hit-call score of the fitted dose curve at least 0.9, where 1 is the maximum;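 further: activators score as hits since higher reporter transcript over DMSO is fitted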). The settings on record: HepG2 Attagene TRANS GR reporter, mRNA transcription. The method, boiled down: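 Measurement of GAL4-UAS-driven reporter mRNA in human HepG2 liver cells 24 h post-dosing, using RT-PCR with fluorescent labelling and capillary electrophoresis; the transfected constructs report exogenous NR-GAL4 chimera activity, fitted upward against DMSO.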
Sequence of Glucocorticoid receptor (Homo sapiens) (P04150 whole entry, looked up, the tested form may be a part): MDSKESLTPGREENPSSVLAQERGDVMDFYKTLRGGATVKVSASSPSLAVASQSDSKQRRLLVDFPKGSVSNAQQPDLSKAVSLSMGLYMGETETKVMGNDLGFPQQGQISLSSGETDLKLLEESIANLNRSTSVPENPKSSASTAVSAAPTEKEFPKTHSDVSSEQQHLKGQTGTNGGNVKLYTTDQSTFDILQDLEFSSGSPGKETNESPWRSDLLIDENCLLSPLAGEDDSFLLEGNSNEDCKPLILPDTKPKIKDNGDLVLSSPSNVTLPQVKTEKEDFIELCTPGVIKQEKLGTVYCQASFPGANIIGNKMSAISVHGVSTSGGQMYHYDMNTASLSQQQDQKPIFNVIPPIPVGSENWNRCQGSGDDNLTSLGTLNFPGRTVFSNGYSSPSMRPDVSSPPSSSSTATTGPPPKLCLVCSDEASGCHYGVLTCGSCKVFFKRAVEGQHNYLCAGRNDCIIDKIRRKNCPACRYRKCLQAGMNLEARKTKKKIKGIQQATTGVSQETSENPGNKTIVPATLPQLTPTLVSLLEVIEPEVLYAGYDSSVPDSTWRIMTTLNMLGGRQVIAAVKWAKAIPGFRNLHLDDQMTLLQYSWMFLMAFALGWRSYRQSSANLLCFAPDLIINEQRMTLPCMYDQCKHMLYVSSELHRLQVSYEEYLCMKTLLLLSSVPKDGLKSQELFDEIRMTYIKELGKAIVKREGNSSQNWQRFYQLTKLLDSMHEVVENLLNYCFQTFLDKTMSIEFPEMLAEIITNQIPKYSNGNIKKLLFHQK

The target in test [2] is Oxysterols receptor LXR-alpha (Homo sapiens) (UniProt Q13133). The test can be described thus: ATG_LXRa_TRANS: Attagene TRANS-FACTORIAL HepG2 Assay for human Liver X Receptor alpha (LXRa) (AID 2282980; active means hit-call score of the fitted dose curve at least 0.9, where 1 is the maximum). The conditions noted are these: HepG2 Attagene TRANS reporter, LXRa transactivation. The method, boiled down:
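Transfect HepG2 with GAL4-UAS multiplex reporter constructs (TRANS format, chimeric receptor-GAL4); treat 24 h; extract RNA, reverse-transcribe, PCR-amplify, FAM-label, HpaI-digest; resolve fragments by capillary electrophoresis. Upward response vs DMSO.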

Test [3] concerns the target Oxysterols receptor LXR-beta (Homo sapiens) (UniProt P55055). The test can be described thus: ATG_LXRb_TRANS: Attagene TRANS-FACTORIAL HepG2 Assay for human Liver X Receptor beta (LXRb) (AID 2282981; active means hit-call score of the fitted dose curve at least 0.9, where 1 is the maximum). The conditions noted are these: HepG2 Attagene TRANS GAL4-LXRb reporter, mRNA. In a few lines: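 Gain-of-signal mRNA reporter endpoint, DMSO as negative control. Transiently transfected HepG2 cells carrying the NR-Gal4 chimera and GAL4-UAS reporter units were treated 24 h; transcripts quantified by RT-PCR and capillary electrophoresis fluorescence.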

In test [4] the target is Hepatocyte nuclear factor 4-alpha (Homo sapiens) (UniProt P41235). The test can be described thus: ATG_HNF4a_TRANS: Attagene TRANS-FACTORIAL HepG2 Assay for human Hepatocyte Nuclear Factor 4 alpha (HNF4a) (AID 2282982; active means hit-call score of the fitted dose curve at least 0.9, where 1 is the maximum). The settings on record: HepG2 HNF4a transactivation reporter, mRNA readout. In a few lines:
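Gain-of-signal mRNA induction, relative to DMSO vehicle, was read after 24 h compound treatment of HepG2 cells bearing transfected GAL4-UAS reporters. Detection used RT-PCR, 6-FAM primer extension and capillary electrophoresis.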

The nature of test [5]: ATG_M_32_TRANS: Attagene TRANS-FACTORIAL HepG2 Assay for M32 Transcription Factor (Internal Marker) (AID 2282984; active means hit-call score of the fitted dose curve at least 0.9, where 1 is the maximum;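 further: transcript level of a background control reporter unit measured by RT-PCR and capillary electrophoresis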). The settings on record: HepG2 Attagene TRANS M32 internal marker reporter. The method, boiled down: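 Capillary electrophoresis of 6-FAM-labelled reporter fragments gives the signal; data fitted for gain over DMSO negative control. Source: HepG2 cells bearing transient multiple reporter transcription units, 24 h exposure.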

For test [6], the target named is Nuclear receptor subfamily 4 group A member 2 (Homo sapiens) (UniProt P43354). The test can be described thus: ATG_NURR1_TRANS: Attagene TRANS-FACTORIAL HepG2 Assay for human Nuclear Receptor Related Protein 1 (NURR1) (AID 2282985; active means hit-call score of the fitted dose curve at least 0.9, where 1 is the maximum). The settings on record: HepG2 Attagene TRANS reporter, mRNA readout. The method, boiled down: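 HepG2 / transient MRTU transfection / 24 h compound exposure / RT-PCR + CE fluorescence of reporter mRNA / gain-of-signal vs DMSO.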
Sequence of Nuclear receptor subfamily 4 group A member 2 (Homo sapiens) (P43354 whole entry, looked up): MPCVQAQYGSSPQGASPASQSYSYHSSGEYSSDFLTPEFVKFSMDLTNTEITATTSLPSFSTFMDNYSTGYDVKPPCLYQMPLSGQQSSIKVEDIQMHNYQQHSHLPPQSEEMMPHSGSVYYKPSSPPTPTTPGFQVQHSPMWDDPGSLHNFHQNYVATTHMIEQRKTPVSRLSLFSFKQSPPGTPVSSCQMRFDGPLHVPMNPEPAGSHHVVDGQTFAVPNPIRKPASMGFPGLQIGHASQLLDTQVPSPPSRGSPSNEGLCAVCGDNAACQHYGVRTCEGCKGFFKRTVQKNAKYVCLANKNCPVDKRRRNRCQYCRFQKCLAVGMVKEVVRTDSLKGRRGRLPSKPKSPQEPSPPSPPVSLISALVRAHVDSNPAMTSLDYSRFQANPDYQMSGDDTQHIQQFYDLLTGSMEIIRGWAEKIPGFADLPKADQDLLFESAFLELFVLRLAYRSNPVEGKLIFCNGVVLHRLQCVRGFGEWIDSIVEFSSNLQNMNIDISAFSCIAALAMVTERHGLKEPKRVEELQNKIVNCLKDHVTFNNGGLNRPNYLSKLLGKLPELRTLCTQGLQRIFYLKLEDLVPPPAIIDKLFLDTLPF

The target in test [7] is Transcriptional activator Myb (Homo sapiens) (UniProt P10242). The test can be described thus: ATG_Myb_CIS: Attagene CIS-FACTORIAL HepG2 Assay for human Myeloblastosis (Myb) Proto-Oncogene Transcription Factor (AID 2282986). The settings on record: HepG2 Attagene CIS-FACTORIAL Myb reporter transcription; actives raise or lower the signal. In a few lines: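 Fluorescence signals from capillary electrophoresis of RT-PCR-amplified reporter cDNA give the read-out. Cells: HepG2 transfected with multiple cis-regulated reporter units. Exposure lasts 24 hours; DMSO defines baseline for gain or loss of signal.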
Sequence of Transcriptional activator Myb (Homo sapiens) (P10242 whole entry, looked up): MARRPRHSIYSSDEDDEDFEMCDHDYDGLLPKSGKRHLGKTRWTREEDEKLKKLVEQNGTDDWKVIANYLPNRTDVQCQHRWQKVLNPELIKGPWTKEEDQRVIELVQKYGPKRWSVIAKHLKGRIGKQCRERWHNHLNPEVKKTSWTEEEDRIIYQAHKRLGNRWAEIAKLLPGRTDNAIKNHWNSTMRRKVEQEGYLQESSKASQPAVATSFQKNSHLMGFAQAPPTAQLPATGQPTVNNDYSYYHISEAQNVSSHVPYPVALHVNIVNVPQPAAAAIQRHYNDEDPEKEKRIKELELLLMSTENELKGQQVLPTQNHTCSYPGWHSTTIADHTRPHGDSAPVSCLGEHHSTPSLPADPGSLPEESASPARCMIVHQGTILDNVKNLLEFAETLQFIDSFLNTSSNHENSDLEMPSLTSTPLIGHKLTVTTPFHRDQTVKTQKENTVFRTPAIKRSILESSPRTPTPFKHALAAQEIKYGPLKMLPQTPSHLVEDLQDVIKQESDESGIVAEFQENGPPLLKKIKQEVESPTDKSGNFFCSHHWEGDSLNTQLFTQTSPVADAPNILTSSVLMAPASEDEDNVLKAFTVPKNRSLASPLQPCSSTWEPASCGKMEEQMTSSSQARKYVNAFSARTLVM

Test [8] addresses Nuclear respiratory factor 1 (Homo sapiens) (UniProt Q16656). The test can be described thus: ATG_NRF1_CIS: Attagene CIS-FACTORIAL HepG2 Assay for human Nuclear Respiratory Factor 1 (NRF1) Orphan Gene (AID 2282987). The settings on record: HepG2 NRF1 cis-element reporter, Attagene multiplex; actives raise or lower the signal. The method, boiled down: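 Transcriptional reporter readout, one component of a 52-endpoint multiplexed HepG2 panel. Exposure 24 h; mRNA detected via RT-PCR and fluorescent capillary electrophoresis; fitting in both directions against DMSO.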

Test [9] can be described thus: ATG_NFI_CIS: Attagene CIS-FACTORIAL HepG2 Assay for human Nuclear Factor I (NFI) (AID 2282989). The conditions noted are these: HepG2 cis-regulatory reporter, NFI response element transcription; actives raise or lower the signal. The method, boiled down: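 Read-out: reporter mRNA via RT-PCR plus capillary electrophoresis with fluorescence detection. Transiently transfected HepG2 (endogenous TF activity on cis promoters), 24 h compound exposure; gain or loss of signal fitted against DMSO.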

For test [10], the target named is Myc proto-oncogene protein (Homo sapiens) (UniProt P01106). The test can be described thus: ATG_Myc_CIS: Attagene CIS-FACTORIAL HepG2 Assay for human Myelocytomatosis (Myc) Proto-Oncogene Transcription Factor (AID 2282990). The settings on record: HepG2, Attagene cis-reporter transcription factor activity; actives raise or lower the signal. The method, boiled down:
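Read-out: fluorescent reporter mRNA fragments resolved by capillary electrophoresis after RT-PCR. Human HepG2 liver cells carried transfected cis-element reporter units and were dosed for 24 h. Gain or loss of signal fitted relative to DMSO baseline.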

Test [11] can be described thus: ATG_NF_kB_CIS: Attagene CIS-FACTORIAL HepG2 Assay for human Nuclear Factor Kappa B (NF-kB) (AID 2282991). The settings on record: HepG2 Attagene cis-factorial NF-kB reporter mRNA; actives raise or lower the signal. The method, boiled down: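 HepG2, transient multi-reporter transfection, cis promoter elements (endogenous TFs). 24 h exposure. Total RNA → RT → PCR → 6-FAM label → HpaI → CE. Gain/loss vs DMSO.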

Test [12] can be described thus: ATG_NRF2_ARE_CIS: Attagene CIS-FACTORIAL HepG2 Assay for human Nuclear Factor Erythroid 2 Related Factor 2 (NFR2) response to Antioxidant Response Elements (ARE) (AID 2282992).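 On AC50: reporter mRNA level measured by RT-PCR and capillary electrophoresis fluorescence.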 The conditions noted are these: HepG2 Attagene ARE/NRF2 reporter, transcription factor activity; actives raise or lower the signal. The method, boiled down:
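Multiplexed reporter mRNA profiling in HepG2 after a 24 h chemical exposure. Curves fitted in both directions relative to DMSO negative control.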

Test [13] is described as follows: ATG_Oct_MLP_CIS: Attagene CIS-FACTORIAL HepG2 Assay for human Octamer-Binding Transcription Factor (Oct) (AID 2282993). The settings on record: HepG2 Attagene cis-factorial Oct reporter, mRNA; actives raise or lower the signal. The method, boiled down: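 Read-out: reporter mRNA via RT-PCR plus capillary electrophoresis of 6-FAM-labelled fragments. Transiently transfected HepG2, 24 h exposure, endogenous TF activity on cis elements. Gain or loss of signal fitted relative to DMSO.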

Test [14] addresses Bile acid receptor (Homo sapiens) (UniProt Q96RI1). The test can be described thus: ATG_FXR_TRANS: Attagene TRANS-FACTORIAL HepG2 Assay for Farnesoid X Receptor (FXR) (AID 2282979; active means hit-call score of the fitted dose curve at least 0.9, where 1 is the maximum;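 further: hits raise reporter mRNA above DMSO so AC50 marks FXR activation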). The conditions noted are these: HepG2 Attagene TRANS FXR-GAL4 reporter transcription. In a few lines:
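Transient transfection of HepG2 with multiplexed GAL4-UAS reporter units; exogenous FXR-GAL4 chimera. Dose 24 h → TriZol RNA → oligo(dT) RT → PCR, 6-FAM primer extension, HpaI cut → CE. Gain vs DMSO.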

Test [15] concerns the target Cellular tumor antigen p53 (Homo sapiens) (UniProt P04637). The test can be described thus: ATG_p53_CIS: Attagene CIS-FACTORIAL HepG2 Assay for human p53 Transcription Factor (AID 2282994). The settings on record: HepG2 p53 cis-element reporter, Attagene mRNA; actives raise or lower the signal. In a few lines: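 Multiplexed reporter mRNA assay in human HepG2 liver cells; cis-regulated units report endogenous factor activity. Values come from bidirectional curve fitting against DMSO negative control after 24 h treatment.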

Test [16] is described as follows: ATG_M_06_TRANS: Attagene TRANS-FACTORIAL HepG2 Assay for M06 Transcription Factor (Internal Marker) (AID 2282983; active means hit-call score of the fitted dose curve at least 0.9, where 1 is the maximum). The settings on record: HepG2 Attagene TRANS M06 internal marker reporter. The method, boiled down: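 Transfect HepG2 with MRTUs → dose compounds 24 h → isolate RNA, oligo(dT) RT → PCR with reporter primers → 6-FAM primer extension → HpaI digest → CE fragment analysis. Positive direction vs DMSO.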

Test [17] can be described thus: BSK_3C_TissueFactor: BioMAP Diversity Plus: 3C Assay for Tissue Factor Biomarker Activity (AID 2282997). The conditions noted are these: BioMAP 3C HUVEC, tissue factor biomarker readout; actives raise or lower the signal. In a few lines:
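ELISA read-out of Tissue Factor levels on human umbilical vein endothelium collected 24 h after chemical dosing. Gain or loss of signal was fitted relative to DMSO.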

Test [18] in a line: BSK_3C_uPAR: BioMAP Diversity Plus: 3C Assay for Urokinase-type plasminogen activator receptor (uPAR) Biomarker Activity (AID 2282998). The settings on record: BioMAP 3C HUVEC, uPAR biomarker ELISA; actives raise or lower the signal. In a few lines:
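HUVEC primary cells; 24 h post-dose; uPAR by ELISA; gain or loss of signal fitted bidirectionally vs DMSO baseline.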

Test [19] can be described thus: BSK_3C_VCAM1: BioMAP Diversity Plus: 3C Assay for Vascular cell adhesion molecule 1 (VCAM1) Biomarker Activity (AID 2282999). The conditions noted are these: BioMAP 3C HUVEC, VCAM1 ELISA, cytokine-stimulated; actives raise or lower the signal. The method, boiled down:
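Human umbilical vein endothelial cells (3C system), biomarker read by ELISA 24 h after dosing; bidirectional fit against DMSO baseline. Cytotoxicity tracked by SRB total-protein staining in parallel cultures at biomarker time.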

Where “and” joins values, the source holds several entries; their conditions need not be identical. Equal entries are not always repeated. Results filed as inconclusive are left out. Some compounds were tested as several samples or in several runs, with calls that do not always agree. Calls of active or inactive are those of the source. How the source made its calls, unless noted: active means hit-call score of the fitted dose curve at least 0.9, where 1 is the maximum; inactive means score below 0.9.

Sequence of Myc proto-oncogene protein (Homo sapiens) (P01106 whole entry, looked up, the tested form may be a part): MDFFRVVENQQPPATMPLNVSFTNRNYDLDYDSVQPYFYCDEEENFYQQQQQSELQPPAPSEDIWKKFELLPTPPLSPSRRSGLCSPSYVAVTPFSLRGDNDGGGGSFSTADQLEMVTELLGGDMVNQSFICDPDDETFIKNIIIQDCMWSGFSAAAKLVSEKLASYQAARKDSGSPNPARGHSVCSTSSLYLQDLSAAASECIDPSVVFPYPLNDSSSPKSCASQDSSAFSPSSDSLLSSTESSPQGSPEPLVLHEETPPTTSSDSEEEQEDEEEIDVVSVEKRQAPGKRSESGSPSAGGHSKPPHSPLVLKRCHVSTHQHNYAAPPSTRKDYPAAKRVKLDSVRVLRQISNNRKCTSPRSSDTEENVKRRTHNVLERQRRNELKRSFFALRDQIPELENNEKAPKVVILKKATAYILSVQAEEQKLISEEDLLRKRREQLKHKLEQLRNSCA
Sequence of Cellular tumor antigen p53 (Homo sapiens) (P04637 whole entry, looked up): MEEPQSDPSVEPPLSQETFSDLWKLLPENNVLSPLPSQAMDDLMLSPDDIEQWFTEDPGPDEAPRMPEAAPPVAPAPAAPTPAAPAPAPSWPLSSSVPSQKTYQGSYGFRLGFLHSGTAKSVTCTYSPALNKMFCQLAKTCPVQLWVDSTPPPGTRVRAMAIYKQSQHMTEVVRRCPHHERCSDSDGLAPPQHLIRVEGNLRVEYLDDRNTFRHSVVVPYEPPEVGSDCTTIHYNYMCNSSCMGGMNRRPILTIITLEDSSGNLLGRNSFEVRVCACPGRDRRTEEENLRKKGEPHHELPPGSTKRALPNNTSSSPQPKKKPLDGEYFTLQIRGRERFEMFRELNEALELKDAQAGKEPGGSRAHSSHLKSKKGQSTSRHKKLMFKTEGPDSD
Sequence of Oxysterols receptor LXR-alpha (Homo sapiens) (Q13133 whole entry, looked up, the tested form may be a part): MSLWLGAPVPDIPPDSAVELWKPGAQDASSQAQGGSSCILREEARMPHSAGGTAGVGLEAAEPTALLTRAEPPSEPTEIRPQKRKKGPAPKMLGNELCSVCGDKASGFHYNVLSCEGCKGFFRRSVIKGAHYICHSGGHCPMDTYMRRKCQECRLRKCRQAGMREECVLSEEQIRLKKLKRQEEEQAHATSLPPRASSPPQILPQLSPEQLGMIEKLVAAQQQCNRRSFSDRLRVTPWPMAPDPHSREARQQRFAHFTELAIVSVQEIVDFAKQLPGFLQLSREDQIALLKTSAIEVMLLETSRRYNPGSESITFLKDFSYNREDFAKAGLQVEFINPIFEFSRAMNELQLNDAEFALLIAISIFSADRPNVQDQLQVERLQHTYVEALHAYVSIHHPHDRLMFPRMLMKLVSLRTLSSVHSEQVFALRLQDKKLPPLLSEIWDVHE
Sequence of Hepatocyte nuclear factor 4-alpha (Homo sapiens) (P41235 whole entry, looked up, the tested form may be a part): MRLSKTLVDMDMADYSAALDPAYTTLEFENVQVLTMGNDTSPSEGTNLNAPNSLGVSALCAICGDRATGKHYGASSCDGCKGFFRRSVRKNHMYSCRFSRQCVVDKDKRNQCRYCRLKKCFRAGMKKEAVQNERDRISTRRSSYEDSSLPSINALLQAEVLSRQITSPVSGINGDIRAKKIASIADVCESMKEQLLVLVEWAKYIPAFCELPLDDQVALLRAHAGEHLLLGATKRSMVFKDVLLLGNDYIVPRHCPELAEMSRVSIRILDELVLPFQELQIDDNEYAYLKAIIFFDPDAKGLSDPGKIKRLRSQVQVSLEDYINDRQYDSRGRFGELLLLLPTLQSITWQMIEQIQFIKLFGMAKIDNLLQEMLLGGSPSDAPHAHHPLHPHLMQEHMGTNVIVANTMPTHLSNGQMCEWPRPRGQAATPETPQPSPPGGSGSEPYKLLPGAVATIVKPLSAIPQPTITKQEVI
Sequence of Nuclear respiratory factor 1 (Homo sapiens) (Q16656 whole entry, looked up): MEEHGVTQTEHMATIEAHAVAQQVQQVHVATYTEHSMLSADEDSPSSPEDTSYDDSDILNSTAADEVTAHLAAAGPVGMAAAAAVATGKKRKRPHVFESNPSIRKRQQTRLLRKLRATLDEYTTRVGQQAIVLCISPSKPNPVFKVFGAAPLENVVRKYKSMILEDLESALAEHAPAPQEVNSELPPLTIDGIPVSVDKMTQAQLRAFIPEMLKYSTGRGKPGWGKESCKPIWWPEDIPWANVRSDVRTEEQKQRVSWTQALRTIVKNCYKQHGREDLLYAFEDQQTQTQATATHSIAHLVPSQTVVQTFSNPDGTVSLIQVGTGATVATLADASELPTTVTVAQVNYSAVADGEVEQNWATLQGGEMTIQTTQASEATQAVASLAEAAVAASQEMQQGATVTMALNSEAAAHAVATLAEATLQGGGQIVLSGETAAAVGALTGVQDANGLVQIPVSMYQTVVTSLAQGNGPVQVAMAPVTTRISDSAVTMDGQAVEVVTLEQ
Sequence of Oxysterols receptor LXR-beta (Homo sapiens) (P55055 whole entry, looked up, the tested form may be a part): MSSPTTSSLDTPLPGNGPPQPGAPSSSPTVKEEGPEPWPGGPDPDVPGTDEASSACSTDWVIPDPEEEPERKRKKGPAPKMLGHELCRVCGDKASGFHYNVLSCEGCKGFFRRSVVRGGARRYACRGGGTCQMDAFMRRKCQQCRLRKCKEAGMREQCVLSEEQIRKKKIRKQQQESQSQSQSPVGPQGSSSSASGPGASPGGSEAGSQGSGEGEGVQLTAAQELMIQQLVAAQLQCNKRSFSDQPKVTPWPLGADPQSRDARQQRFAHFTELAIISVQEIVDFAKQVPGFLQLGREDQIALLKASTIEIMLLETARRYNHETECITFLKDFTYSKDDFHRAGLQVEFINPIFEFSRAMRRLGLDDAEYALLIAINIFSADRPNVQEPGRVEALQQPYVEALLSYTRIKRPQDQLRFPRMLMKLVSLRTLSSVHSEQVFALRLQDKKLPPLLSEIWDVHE

`CC(O)CN` (centres undefined): the compound was called inactive in [1], in test [2], in test [3], in test [4], in [5] and in test [6]. The result in test [7], in test [8], in test [9], in [10], in test [11] and in test [12] was inactive. For the same compound, in test [13], the result was inactive.
As to `NC(=O)c1cccnc1`, the outcome in test [1], in [14], in test [4], in [5], in test [6] and in test [7] was inactive. Moreover, the outcome in test [8], in test [9], in test [10], in [12], in test [13] and in test [15] was inactive.
Regarding `CC(CCO)CC(C)(C)C` (centres undefined), the result in [1], in test [2], in test [4], in test [16], in test [5] and in test [6] was inactive. The call in [7], in test [8], in [9], in [10], in test [12] and in [13] was inactive. Besides, the outcome in test [15] was inactive.
Take `C#C[C@]1(O)CC[C@H]2[C@@H]3CCc4cc(O)ccc4[C@H]3CC[C@@]21C`: the call in test [1], in test [2], in test [3], in test [4], in [16] and in [5] was inactive. In addition, the compound was classed as inactive in test [6], in [7], in test [8], in [9], in test [10] and in test [11]. Further, the result in test [12], in [13], in test [15] and in test [19] was inactive. For the same compound, the concentration at half-maximal activity (AC50) in [7] is 156 µM (active) and 172 µM (active); in test [8], 152 µM (active) and 138 µM (active); in test [9] it was 26.4 µM (active) and 72.3 µM (active) and 48.5 µM (active); in [10], 146 µM (active) and 61.6 µM (active); in test [11], 162 µM (active); in test [12], 187 µM (active). For the same compound, the AC50 in test [13] was 27.1 µM (active) [middle of 4 runs]; in [15], 30 µM (active) [middle of 4 runs]; in test [17], 5.38 µM (active); in test [18] it was 6.34 µM (active).
